Laboratory results: PubChem BioAssay AID720648 (The Scripps Research Institute Molecular Screening Center, 2013)
Screen size: about 370,000 compounds; about 3,100 (0.84%) were called active. This excerpt belongs to a sample that is enriched for actives. A number with no mark means an inactive call.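 The calls were made as follows: active = inhibition above the mean of compounds lying between control limits plus 3 SD, set per campaign (cut at about 8.5% in these data); inactive = the rest.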

What follows are compounds tested against Disintegrin and metalloproteinase domain-containing protein 17 (Homo sapiens) (UniProt P78536) (assay: inhibition of ADAM17 peptide cleavage – biochemical, QFRET, primary screen (AID 720648;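 also: 0% = DMSO-only wells as the low control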)). Conditions: recombinant ADAM17, EDANS/DABCYL FRET peptide cleavage; at 6.95 µM; hits give high values.
Disintegrin and metalloproteinase domain-containing protein 17 (Homo sapiens), sequence (P78536 215-824 limits assumed): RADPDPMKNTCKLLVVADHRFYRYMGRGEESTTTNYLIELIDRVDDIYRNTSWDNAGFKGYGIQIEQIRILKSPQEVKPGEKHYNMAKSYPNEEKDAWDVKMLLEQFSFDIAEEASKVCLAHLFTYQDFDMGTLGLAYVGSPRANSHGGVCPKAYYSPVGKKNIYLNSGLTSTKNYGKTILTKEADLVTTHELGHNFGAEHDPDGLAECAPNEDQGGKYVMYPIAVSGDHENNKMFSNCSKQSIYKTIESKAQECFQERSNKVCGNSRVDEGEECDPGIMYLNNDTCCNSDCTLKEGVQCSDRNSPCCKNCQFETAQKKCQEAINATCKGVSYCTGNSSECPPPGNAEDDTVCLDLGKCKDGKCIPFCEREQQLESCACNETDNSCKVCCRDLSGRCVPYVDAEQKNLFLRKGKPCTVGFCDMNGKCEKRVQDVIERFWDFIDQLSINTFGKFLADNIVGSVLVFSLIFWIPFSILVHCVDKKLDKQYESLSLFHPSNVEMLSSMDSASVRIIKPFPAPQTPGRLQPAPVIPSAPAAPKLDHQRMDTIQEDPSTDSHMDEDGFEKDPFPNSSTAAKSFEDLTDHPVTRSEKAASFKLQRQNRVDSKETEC

**Q.** Which inhibition does the source give for `C=CCN(C)CC#Cc1ccccc1` here?
**A.** 4%

**Q.** Which inhibition does the source give for `Cc1ccc(C)c(NC(=S)NCC(c2cccnc2)N2CCOCC2)c1` (centres undefined) here?
**A.** 4.64%

**Q.** For `COc1ccc(CSc2nnc(-c3cccc(C)c3)n2C)cc1`, which inhibition is on record?
**A.** -0.21%

**Q.** For `C=CCN1C(=O)[C@H](CC(=O)NCCCN2CCCC2=O)[C@@]2(C(=O)OCC)CCCC=C12`, which inhibition is on record?
**A.** -6.27%

**Q.** `Cc1c(C)c2ccc(OCC(=O)N3CCN(c4cccc(Cl)c4)CC3)cc2oc1=O` was tested. Which inhibition did it give?
**A.** -9.1%

**Q.** `O=C(O)CCC(=O)N(Cc1ccco1)c1nc(-c2ccccc2)cs1` was tested. Which inhibition did it give?
**A.** -2.47%

**Q.** `O=C(CSc1nnc(-c2ccccn2)n1-c1ccc(Cl)cc1)Nc1ccccc1-c1ccccc1` was tested. Which inhibition did it give?
**A.** 5.21%

**Q.** For `C[C@@H]1CN([C@@H](C)CO)C(=O)c2cccc(NC(=O)Nc3cccc4ccccc34)c2O[C@H]1CN(C)S(=O)(=O)c1ccccc1F`, which inhibition is on record?
**A.** -10.5%

**Q.** `COc1ccc(C(=O)NC2CC(C)(C)NC(C)(C)C2)cc1OC` was tested. Which inhibition did it give?
**A.** -2.12%

**Q.** `Cc1ccccc1C(=O)Nc1ccccc1Sc1ccccc1` was tested. Which inhibition did it give?
**A.** 10.4% (active)

**Q.** With `O=S1(=O)c2c(cccc2N2CCSCC2)Oc2ccccc2CN1Cc1cn(Cc2ccc(F)cc2)nn1` as the compound, how does the inhibition read?
**A.** -0.02%

**Q.** With `O=C1C(=O)N(Cc2ccc(-c3ccsc3)cc2)c2ccc(OC(F)(F)F)cc21` as the compound, how does the inhibition read?
**A.** 1.76%

**Q.** How did the inhibition turn out when `C[C@H](C(=O)N(C)c1ccccc1)[C@@H](O)c1ccc2ccccc2c1` was run?
**A.** -5.59%

**Q.** `Cc1cc(-c2ccc(C)c(S(=O)(=O)NCCCN(Cc3ccccc3)C(C)C)c2)on1` was tested. Which inhibition did it give?
**A.** -3.83%

**Q.** Which inhibition does the source give for `CCOc1ccc(-n2c(SCC(=O)Nc3cc(C)c(NC(=O)c4ccccc4)cc3OC)nnc2-c2cccc(Cl)c2)cc1` here?
**A.** 6.75%

**Q.** With `CCOC(=O)c1ccc(CS(=O)c2ccc(Cl)cc2)o1` (centres undefined) as the compound, how does the inhibition read?
**A.** -2.74%

**Q.** For `O=S1(=O)c2c(NCc3ccco3)cccc2Oc2ccccc2CN1Cc1cn(Cc2cccc(C(F)(F)F)c2)nn1`, which inhibition is on record?
**A.** -1.67%

**Q.** Which inhibition does the source give for `COc1ccc(/C=C/C(=O)OCC(=O)N2CCN(S(=O)(=O)c3ccc(C)cc3C)CC2)cc1OC` here?
**A.** -6.61%

**Q.** With `Cc1ccc(Cn2cc(CN3[C@@H](C)COc4cc(Br)ccc4S3(=O)=O)nn2)cc1` as the compound, how does the inhibition read?
**A.** -2.3%

**Q.** `COc1ccc(C2Nc3ccccc3C(=O)N2Cc2cccs2)cc1COc1c(C)cccc1C` (centres undefined) was tested. Which inhibition did it give?
**A.** -93.1%

**Q.** How did the inhibition turn out when `C=CC(COCc1ccccc1)N(Cc1ccccc1)S(=O)(=O)c1ccccc1Br` (centres undefined) was run?
**A.** -0.15%

**Q.** For `C=CCC[C@H](Cc1ccc(F)cc1)C(=O)OC[C@@H](NC(=O)[C@@H](CC=C)CC(=O)N[C@H](CO)Cc1ccccc1)C(C)(C)C`, which inhibition is on record?
**A.** 4.84%

**Q.** For `CC(C)(C)OC(=O)N1CCC(NC(=O)c2[nH]cnc2C(=O)N[C@@H](Cc2ccccc2)C(=O)OCc2ccccc2)CC1`, which inhibition is on record?
**A.** 14.3% (active)

**Q.** With `COC(=O)[C@]12C[C@H](CC(=O)NCCc3ccccc3OC)C(=O)N(Cc3ccco3)C1=C[C@H](C(C)C)O[C@@H]2C1CC1` as the compound, how does the inhibition read?
**A.** -2.62%

**Q.** Which inhibition does the source give for `C[C@@H](NC(=O)c1nc[nH]c1C(=O)N1CCN(C(=O)OC(C)(C)C)CC1)c1ccccc1` here?
**A.** -5.12%

**Q.** With `CC(C)c1ccc(NC(=S)NC2CC3C=CC2C3)cc1` (centres undefined) as the compound, how does the inhibition read?
**A.** 1.36%

**Q.** How did the inhibition turn out when `CCCn1nc(C(=O)NNC(=O)CSCC(=O)Nc2cc(C)on2)c2ccccc2c1=O` was run?
**A.** 11.3% (active)

**Q.** For `COc1ccc(CCN(C(=O)COc2ccccc2)c2nc(-c3ccccc3)cs2)cc1OC`, which inhibition is on record?
**A.** 9.24% (active)

**Q.** Which inhibition does the source give for `C[C@H]1[C@H](NC(=O)c2cccc(N(C)C)c2)CC[C@@]23CCCN2C(=O)CCC[C@@H]13` here?
**A.** -31.1%

**Q.** Which inhibition does the source give for `CC(=O)C1(C(=O)Nc2nccs2)CC(c2ccccc2C(F)(F)F)=NO1` (centres undefined) here?
**A.** -1.77%

**Q.** How did the inhibition turn out when `C[C@]12c3[nH]c4ccc(Cl)cc4c3CCN1C(=O)[C@@H](CC(=O)NCCCn1ccnc1)C[C@@H]2C(=O)N1CCOCC1` was run?
**A.** 4.49%

**Q.** With `Cc1cc(Nc2ccccc2)n(C(=O)c2ccc(N)cc2)n1` as the compound, how does the inhibition read?
**A.** 8.62% (active)

**Q.** Which inhibition does the source give for `C=CC[C@@H](CC(=O)N[C@H](CO)Cc1ccccc1)C(=O)N[C@@H](COC(=O)[C@@H](CC=C)Cc1ccc(F)cc1)Cc1c[nH]c2ccccc12` here?
**A.** -0.68%

**Q.** For `C[C@H](C(=O)N(C)c1ccccc1)[C@@H](O)c1ccc(Cl)cc1`, which inhibition is on record?
**A.** -3.74%

**Q.** `COc1ccc(C(=O)NN2C(=O)C3C(c4ccccc4)C=CC(c4ccccc4)C3C2=O)cc1` (centres undefined) was tested. Which inhibition did it give?
**A.** 13.9% (active)

**Q.** For `COc1ccccc1N(C(=O)Cn1nnc2ccccc21)C(C(=O)NCc1ccco1)c1ccc(C)o1` (centres undefined), which inhibition is on record?
**A.** -3.12%

**Q.** How did the inhibition turn out when `O=C(CCCCCN1C(=O)C2C3C=CC(C3)C2C1=O)Nc1ccccc1` (centres undefined) was run?
**A.** 4.34%

**Q.** Which inhibition does the source give for `Cc1cc(NS(=O)(=O)c2ccc(NC(=O)CSc3nnc(-c4ccc(C(C)(C)C)cc4)n3Cc3ccco3)cc2)nc(C)n1` here?
**A.** 0.8%

**Q.** How did the inhibition turn out when `COc1cccc(/C=C2\CC3(OC(C)=O)CCCN2C3)c1` (centres undefined) was run?
**A.** 3.86%

**Q.** With `COc1cc(C2CC(=O)N3CN(Cc4ccccc4)CSC3=C2C#N)ccc1OCc1ccccc1` (centres undefined) as the compound, how does the inhibition read?
**A.** 10.2% (active)

**Q.** For `CC(C)CNC(=O)OCc1cn(Cc2ccc(F)cc2)nn1`, which inhibition is on record?
**A.** 3.83%

**Q.** For `COc1ccc(S(=O)(=O)N2CCN(C(C)C(=O)Nc3ccc(C(C)C)cc3)CC2)cc1` (centres undefined), which inhibition is on record?
**A.** 12.4% (active)

**Q.** How did the inhibition turn out when `COc1ccc(CN2C(=O)N3Cc4cc(OC)ccc4C3CS2(=O)=O)cc1` (centres undefined) was run?
**A.** -0.79%

**Q.** `C[C@H](NC(=O)c1nc[nH]c1C(=O)NCC(=O)OC(C)(C)C)C(=O)OCc1ccccc1` was tested. Which inhibition did it give?
**A.** 0.33%

**Q.** Which inhibition does the source give for `O=C(NN1C(=O)C2C3C=CC(O3)C2C1=O)c1ccccc1` (centres undefined) here?
**A.** 0.75%

**Q.** How did the inhibition turn out when `O=C(Cc1ccc(Cl)c(Cl)c1)Nc1ccc(SC(F)F)cc1` was run?
**A.** 8.77% (active)

**Q.** For `CCCCn1ccnc1C(=O)c1cccc(S(=O)(=O)N2c3ccccc3CC2C)c1` (centres undefined), which inhibition is on record?
**A.** 11.1% (active)

**Q.** How did the inhibition turn out when `Cc1ccccc1OS(=O)(=O)c1cccc([N+](=O)[O-])c1` was run?
**A.** 3.53%

**Q.** `CCOC(=O)[C@@H]1[C@H]2COc3cc(OC)ccc3[C@@H]2N2C(=O)N(c3cccc(C)c3)C(=O)[C@@]12C` was tested. Which inhibition did it give?
**A.** -2.53%

**Q.** How did the inhibition turn out when `Cc1nc(CNc2ncnc3ccc(-c4ccc5c(c4)OCO5)cc23)cs1` was run?
**A.** -54.3%

**Q.** Which inhibition does the source give for `COCCNC(=O)c1ccc(-n2c(SCc3cccnc3)nc3ccccc3c2=O)cc1` here?
**A.** -0.26%

**Q.** For `Cn1c(=O)c2c(nc(N/N=C/c3cccs3)n2Cc2ccc(Br)cc2)n(C)c1=O`, which inhibition is on record?
**A.** 9.47% (active)

**Q.** Which inhibition does the source give for `Cc1cccc(OCCCC(=O)Nc2ccc(S(=O)(=O)N3CCCC3)cc2)c1` here?
**A.** 3.89%

**Q.** With `COc1ccccc1CCNC(=O)C1CCN(c2nc(C)cc(C)n2)CC1` as the compound, how does the inhibition read?
**A.** -1.54%

**Q.** Which inhibition does the source give for `COc1cc(/C=N/n2c(C)n[nH]c2=S)ccc1OCc1ccccc1` here?
**A.** 10.8% (active)

**Q.** With `CN(NS(=O)(=O)c1cccs1)c1ncc(C(F)(F)F)cc1Cl` as the compound, how does the inhibition read?
**A.** -1.66%

**Q.** With `COc1ccnc(NC(=S)N2CCN(c3ncc(C(F)(F)F)cc3Cl)CC2)c1` as the compound, how does the inhibition read?
**A.** -3.73%

**Q.** Which inhibition does the source give for `O=C(CCl)NC1CCCCN(Cc2cccc(C(F)(F)F)c2)C1=O` (centres undefined) here?
**A.** -6.37%

**Q.** How did the inhibition turn out when `COc1ccc(-c2ccc(CN3C(CC(C)C)C(=O)N(Cc4cn(CC5CCCCC5)nn4)CCS3(=O)=O)cc2)cc1` (centres undefined) was run?
**A.** 9.87% (active)

**Q.** For `COC(=O)CC1CCc2cc(C)cc(C(CC(C)C)NC(=O)[C@H](CC(C)C)NC(=O)OCc3ccccc3)c2O1` (some centres undefined), which inhibition is on record?
**A.** -2.33%

**Q.** With `COC(=O)C1CN(Cc2ccc(F)cc2)CCS(=O)(=O)N1Cc1ccc(Cl)cc1` (centres undefined) as the compound, how does the inhibition read?
**A.** -3.73%

**Q.** `O=C(COC(=O)c1ccccc1)Nc1ccccc1Sc1ccccc1` was tested. Which inhibition did it give?
**A.** 9.99% (active)

**Q.** For `Cc1ccccc1C(=O)O`, which inhibition is on record?
**A.** -1.22%

**Q.** For `CCOc1ccccc1CNS(=O)(=O)c1cc(-c2cc(C)no2)ccc1C`, which inhibition is on record?
**A.** 10.2% (active)

**Q.** With `O=S(=O)(Oc1ccccc1C(=S)N1CCOCC1)c1ccc(Cl)cc1` as the compound, how does the inhibition read?
**A.** -1.11%

**Q.** With `O=C(NN1C(=O)C2C3C=CC(C4CC34)C2C1=O)c1ccc(Cl)cc1` (centres undefined) as the compound, how does the inhibition read?
**A.** -30.5%

**Q.** For `COc1ccc(C(=O)C2CCCN(C(=O)c3ccc(OC)o3)C2)c(C)c1` (centres undefined), which inhibition is on record?
**A.** -0.93%

**Q.** With `COc1ccc(/C=C2\CC3(OC(C)=O)CCCN2C3)cc1` (centres undefined) as the compound, how does the inhibition read?
**A.** -3.86%

**Q.** How did the inhibition turn out when `CN(C)S(=O)(=O)c1cccc(C(=O)N/N=C\c2ccco2)c1` was run?
**A.** 1.33%

**Q.** With `O=C(CSc1nnc(Nc2ccccc2)s1)Nc1cccnc1Cl` as the compound, how does the inhibition read?
**A.** 8.69% (active)

**Q.** `CCCCN=C1N/C(=C\c2ccco2)C(=O)N1c1ccccc1` was tested. Which inhibition did it give?
**A.** -3.3%

**Q.** With `COc1ccc(OCC(=O)OCC(=O)Nc2ccc(S(=O)(=O)N3CCCCC3)cc2)cc1` as the compound, how does the inhibition read?
**A.** -0.04%

**Q.** For `COc1ccc(CN(CCN2CCOCC2)C(=O)c2ccc(C)cc2)cc1OC`, which inhibition is on record?
**A.** 2.83%

**Q.** `Cc1ccc(C)c(-n2c(SCC(=O)O)nc3sc4c(c3c2=O)CCCC4)c1` was tested. Which inhibition did it give?
**A.** 0.43%
